An excerpt weighted towards active compounds, which were near 1.5% of everything screened.
Tb PFK block: qHTS Assay to Find Inhibitors of T. brucei phosphofructokinase; ATP-dependent 6-phosphofructokinase (Trypanosoma brucei brucei), O15648; T. brucei PFK, ADP-Glo luminescence; Potency, µM (doses to about 57.5 µM), hits mostly inhibitors; 0.17% of 330,000 active; further: nearly all actives have a fitted effect of over 60% in size
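Luminescent ADP detection (ADP-Glo, two-step: ATP depletion then ADP-to-ATP conversion for luciferase) reported PFK activity after 45 min room-temperature reaction of 1.25 nM enzyme with 0.5 mM F6P and 0.1 mM ATP at pH 8.0.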
PI5P4K alpha inh: qHTS for Inhibitors of phosphatidylinositol 5-phosphate 4-kinase (PI5P4K); max response, %; AID 652105, 2013; 1.2% of 330,000 active; PI5P4Kalpha enzyme, ADP-Glo luminescence, 60 min; hits give low values; active means max response of -50% or lower; inconclusive means between -30% and -50%; inactive means -30% or higher; further: value at the top dose of about 77 µM
Target sequence (P48426 whole entry, looked up): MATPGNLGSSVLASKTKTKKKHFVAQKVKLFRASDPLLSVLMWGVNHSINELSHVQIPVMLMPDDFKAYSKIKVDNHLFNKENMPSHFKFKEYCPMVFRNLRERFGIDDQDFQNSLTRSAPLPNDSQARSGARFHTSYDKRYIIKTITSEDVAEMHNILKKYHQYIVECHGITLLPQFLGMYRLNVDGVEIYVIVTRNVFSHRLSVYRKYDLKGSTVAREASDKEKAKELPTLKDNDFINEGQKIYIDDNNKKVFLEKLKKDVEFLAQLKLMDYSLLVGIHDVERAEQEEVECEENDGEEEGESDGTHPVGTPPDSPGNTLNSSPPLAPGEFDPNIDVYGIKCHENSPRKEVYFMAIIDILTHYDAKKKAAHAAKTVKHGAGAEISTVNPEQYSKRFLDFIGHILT
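Human PI5P4Kalpha with substrate in 0.038 M HEPES pH 7.4, 0.28 mM EGTA, 0.1% CHAPS, 5% DMSO; reaction started with 5 microM ATP (final), 60 min at room temperature. ADP formed read by ADP-Glo luminescence.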
FEN1 inhibitor: qHTS Assay for the Inhibitors of Human Flap endonuclease 1 (FEN1); P39748; Recombinant FEN1 flap cleavage, fluorescence, 15 min; Potency, µM (doses to about 114 µM), hits mostly inhibitors; 0.35% of 390,000 active; further: nearly all actives have a fitted effect of over 65% in size
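In this screen, 50 nM flap DNA substrate was added to 10 nM FEN1 pretreated with compound for 15 min at room temperature; cleavage was followed with reads at 0 and 15 min, and Hill fitting gave concentration–response parameters.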
PGK inhibitor: qHTS Assay to Find Inhibitors of Phosphoglycerate Kinase; Phosphoglycerate kinase, glycosomal (Trypanosoma brucei brucei), P07378; PGK/GAPDH coupled, Kinase-Glo luminescence, 60 min; Potency, µM (titrated, usually from 57.5 µM), usual class: inhibitors; 0.043% of 380,000 active; further: nearly all actives have a fitted effect of over 60% in size
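Luminescent ATP detection (Kinase-Glo Plus) follows a 60-minute room-temperature incubation, with wells lacking PGK as controls. Buffer: 100 mM TEA (pH 7.6), 5 mM MgCl2, 0.01% Tween-20. Coupling enzyme GAPDH (100 nM final) supplies unstable 1,3-BPG in-well.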
TDP1 inh: qHTS Assay for Inhibitors of Tyrosyl-DNA Phosphodiesterase (TDP1) | 0.28% of 350,000 active | Potency, µM (series often up to 130 µM), hits mostly inhibitors | recombinant TDP1, AlphaScreen DNA substrate cleavage; further: nearly all actives have a fitted effect of over 40% in size
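Recombinant human Tdp1 (E. coli-expressed, 1 nM final) preincubated with compounds 15 min at room temperature, then 5'-biotin/3'-phosphotyrosine-FITC DNA substrate (15 nM final) added for 5 min. AlphaScreen beads (10 ug/ml final) added 10 min; cleavage lowers signal.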
WRN helicase inh: qHTS for Inhibitors of WRN Helicase. 0.46% of 360,000 active. AID 651768, 2012. WRN helicase unwinding, fluorescent forked duplex, kinetic. Potency, µM (highest dose often 114 µM), actives largely listed as inhibitors; further: nearly all actives have a fitted effect of over 55% in size
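Fluorescence dequenching readout, ex 525 nm/em 598 nm, kinetic mode: forked duplex DNA (100 nM final) with adjacent fluorophore and quencher unwound by WRN (20 nM final) with 2 mM ATP. Compound preincubation 15 min, room temperature.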
Large screens that a line does not name were inactive. Unless noted, the call rests on the fitted dose curve; in most records, active means well fitted curve in the direction sought with a large enough effect; inconclusive means small, poorly fitted or top-dose-only effect, or another doubt; inactive means no such curve, though single readings can be large; an effect the other way counts as inactive or inconclusive.

COc1ccccc1/C=N/Nc1nncc2ccccc12	none
CN(C)/[N+]([O-])=N/Oc1ccc([N+](=O)[O-])cn1	none (no result: Tb PFK block, PI5P4K alpha inh, PGK inhibitor, TDP1 inh, WRN helicase inh)
CCCOc1ccc(/C=C2/C(=O)ON=C2C)cc1OCC	none (no result: TDP1 inh)
Nc1ccccc1OC1=NS(=O)(=O)c2ccccc21	none (no result: Tb PFK block, PI5P4K alpha inh, FEN1 inhibitor, PGK inhibitor, WRN helicase inh)
O=C1CCc2cc(S(=O)(=O)Nc3ccc4ccccc4c3)ccc2N1	none (no result: Tb PFK block, PI5P4K alpha inh, FEN1 inhibitor, PGK inhibitor, WRN helicase inh)
Oc1ccc(N=Cc2ccc(-c3cccs3)s2)cc1	FEN1 inhibitor inconclusive, WRN helicase inh 50µM (no result: PI5P4K alpha inh)
Cc1ccccc1N=C1NC(=O)/C(=C/c2cccn2-c2cccc(C(=O)O)c2)S1	PI5P4K alpha inh -87, PGK inhibitor inconclusive, TDP1 inh inconclusive, WRN helicase inh inconclusive
S=c1[nH]c2cc3c(cc2[nH]1)OCCO3	PI5P4K alpha inh inconclusive (no result: TDP1 inh)
O=[N+]([O-])c1ccc(/C=N/Nc2ncc(Br)cn2)cc1	TDP1 inh 50µM
CC(=O)Nc1ccc(C=NNc2ccc([N+](=O)[O-])cc2S(=O)(=O)Nc2ccccc2C(=O)O)cc1	PI5P4K alpha inh -64.5, FEN1 inhibitor inconclusive, PGK inhibitor inconclusive
O=C1CCc2cc([S+](=O)([O-])NC3CCOCC3)ccc2N1	none (no result: Tb PFK block, PI5P4K alpha inh, FEN1 inhibitor, PGK inhibitor, WRN helicase inh)
Cc1cc(O)c(C=O)c2c1C(=O)Oc1c(CO)c(O)c3c(c1O2)C(O)OC3=O (centres undefined)	Tb PFK block 24µM, PI5P4K alpha inh -84, FEN1 inhibitor 3.5µM, PGK inhibitor inconclusive, WRN helicase inh 3.5µM (no result: TDP1 inh)
Nc1ccccc1Nc1ccc([N+](=O)[O-])cc1[N+](=O)[O-]	none
Cc1cccc(N=C2NC(=O)/C(=C/c3cccn3C)S2)c1C	PI5P4K alpha inh -72 (no result: TDP1 inh)
CC(C)c1cccc(-c2ccc3c(c2)S(=O)(=O)c2cccc(C(=O)O)c2C3=O)c1	none
CCOC(=O)C(C)Sc1nc(-c2ccco2)cc(C(F)(F)F)c1C#N (centres undefined)	PI5P4K alpha inh -55.8, WRN helicase inh inconclusive
Cc1ccc(S(=O)(=O)Nc2ccc(O)c3ccccc23)c(C)c1	FEN1 inhibitor inconclusive, WRN helicase inh 50µM (no result: TDP1 inh)
C=CCNc1nc(C(=O)OCC(=O)c2cccc(Br)c2)cs1	PI5P4K alpha inh -59.0, PGK inhibitor inconclusive, TDP1 inh inconclusive, WRN helicase inh inconclusive
Cc1ccc(S(=O)(=O)CCC(=O)OCC(=O)Nc2sccc2C#N)cc1	PI5P4K alpha inh -60.4 (no result: Tb PFK block, FEN1 inhibitor, TDP1 inh)
COc1cc(-c2c(C#N)c(=O)[nH]c3c2c(C)nn3-c2ccccc2)ccc1O	PI5P4K alpha inh -63, WRN helicase inh inconclusive
COc1c(-c2ccc(O)c(O)c2)oc2cc(O)cc(O)c2c1=O	Tb PFK block inconclusive, PI5P4K alpha inh inconclusive, FEN1 inhibitor 25.1µM, PGK inhibitor inconclusive, WRN helicase inh 31.6µM
O=C(CNC(=O)c1ccc2n[nH]nc2c1)OC(C(=O)Nc1cc(C(F)(F)F)ccc1Cl)c1ccccc1 (centres undefined)	none (no result: Tb PFK block, PI5P4K alpha inh, FEN1 inhibitor, PGK inhibitor, WRN helicase inh)
CCOC(=O)COc1nc(-c2ccco2)cc(-c2ccco2)c1C#N	PI5P4K alpha inh inconclusive (no result: TDP1 inh)
COc1ccc(S(=O)(=O)N2CN(Cc3ccco3)c3nc4ccccc4nc32)cc1	WRN helicase inh 56µM (no result: PI5P4K alpha inh)

High-throughput results from PubChem BioAssay.
